Mito fusion act: qHTS Assay for Small Molecule Inhibitors of Mitochondrial Division or Activators of Mitochondrial Fusion. S. cerevisiae fusion-defective mutant growth rescue, CellTiterGlo 48 h. Potency, µM (top dose mostly 46.1 µM), inactives show at the highest dose growth rescue (activation), actives largely listed as activators. 320,000 tested, 0.23% active; also: % of control where 0% means no effect; nearly all actives have a fitted effect of over 45% in size
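Compounds are tested for their ability to restore growth of mitochondrial fusion-defective yeast strains at non-permissive 37C in YPEG medium over 48 hours. Viability is quantified by luciferase luminescence.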
aSyn yeast inh: qHTS of alpha-syn Inhibitors; Yeast expressing alpha-synuclein, growth rescue, BacTiter-Glo, 24 h; Potency, µM (series often up to 46.1 µM), without a hit: at the highest dose growth rescue (activation), most hits filed as activators; 370,000 tested, 0.14% active; AID 652106, 2013; also: % of control where 0% means no effect; nearly all actives have a fitted effect of over 65% in size
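Screening used galactose-induced yeast with toxic alpha-synuclein levels, exposed to compound for 24 hr at 30 deg C. Cell growth, read with BacTiter-Glo luminescence, gave the measured signal.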
Abeta yeast res: qHTS for compounds that reverse cellular toxicity of Amyloid beta (A-beta) peptide in yeast: Primary Screen | yeast expressing A-beta42, growth rescue, OD600, 48 h; response scale: 0% DMSO, 100% iron-clioquinol control | 410,000 tested, 0.063% active | Potency, µM (titrated, usually from 46.1 µM), most hits filed as activators; also: nearly all actives have a fitted effect of over 55% in size
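Growth rescue measured by 600 nm absorbance after 48 h yeast culture at 30 C with compound. Values normalized between DMSO and an equimolar ferric chloride plus clioquinol control.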
A-T KAP1 phos: qHTS Assay for Identifying a Potential Treatment of Ataxia-Telangiectasia. 320,000 tested, 0.19% active. AID 485349, 2010. Potency, µM (highest dose often 57.5 µM), inactives show at the top dose activation, most hits filed as activators. F2112 A-T fibroblasts, KAP-1 phosphorylation AlphaLISA; neocarzinostatin DNA damage 30 min before lysis; also: % of control where 0% means no effect; nearly all actives have a fitted effect of over 45% in size
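ATM-like activity read as KAP-1 phosphorylation via AlphaLISA donor/acceptor antibody pairs after lysis and 6 hr at 25C. Cells were ATM-null patient fibroblasts (F2112, hTERT), dosed 60 min, then exposed to the DSB inducer NCS for 30 min.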
TDP-43 yeast inh: qHTS of TDP-43 Inhibitors; Potency, µM (highest dose often 46.1 µM), inactives show at the top dose growth rescue (activation), hits mostly activators; TDP-43 expressing yeast growth rescue, BacTiter-Glo, 24 h; 410,000 tested, 1.8% active; also: % of control where 0% means no effect; nearly all actives have a fitted effect of over 50% in size
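Yeast cells expressing TDP-43 under galactose induction are exposed to compounds for 24 hr at 30 deg C. BacTiter-Glo luminescence measures growth, so protective compounds score as activators.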
FUS suppressor: qHTS for Suppressors of FUS Proteinopathy: Primary screen using FUS-linked yeast assay; Potency, µM (titrated, usually from 76.6 µM), usual class: activators; 390,000 tested, 0.24% active; S. cerevisiae FUS-expressing, growth rescue, OD600, 24 h; AID 1347120, 2019;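 also: plate controls were DMSO vehicle for no effect and reference control for full effect; nearly all actives have a fitted effect of over 55% in size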
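FUS-expressing yeast, raffinose-pregrown, induced in 2% galactose minimal medium at OD 0.005; compounds in a dilution series, 24hr at 30C. Growth restoration read as absorbance at 600 nm. CP55940 positive control, DMSO negative.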
Starred values were filed as active, the others as inactive; i = inactive; ? = inconclusive; . = no result given. Most compounds without a hit are left out; they make up all but 2.4% or so of the library. Calls follow the shape of the dose curve; as a rule, active = well fitted curve in the direction sought with a large enough effect; inconclusive = small, poorly fitted or top-dose-only effect, or another doubt; inactive = no such curve, though single readings can be large; an effect the other way counts as inactive or inconclusive. Potency is read from the fitted curve at half-maximal effect.

SMILES	Mito fusion act	aSyn yeast inh	Abeta yeast res	A-T KAP1 phos	TDP-43 yeast inh	FUS suppressor
CCc1ccc([C@H]2C(C(=O)O)=C[C@@H](C(C)(C)C)N2S(=O)(=O)c2ccc(C)cc2)cc1	.	-14%	i	13%	14µM*	i
COc1ccc(-c2nnc(SCC(=O)Nc3cccc(C(F)(F)F)c3)nc2-c2ccc(OC)cc2)cc1	.	.	i	.	14%	i
CC(C)(C)OC(=O)COc1cc(OCC(=O)OC(C)(C)C)c2c(=O)cc(-c3ccccc3)oc2c1	-4%	0%	i	-5%	18%	32µM*
CCCCc1ccc(NC(=O)CN(C)CC(=O)Nc2ccccc2Cl)cc1	-15%	27%	?	5%	13%	35µM*
Cc1ccc(S(=O)(=O)Nc2ccccc2CNc2ccccn2)cc1	6%	-2%	i	6%	19%	.
O=C(CCc1ccccc1)NC(=S)Nc1ccccc1[N+](=O)[O-]	-9%	7%	?	-2%	13µM*	i
Cc1cc(Cl)ccc1C1=CC(=O)C[C@H](c2ccc(F)cc2)C1	?	-10%	i	14%	14µM*	i
CCc1ccccc1NS(=O)(=O)c1ccc(-c2coc(C)n2)cc1	.	0%	i	.	13µM*	i
COc1ccc(CCNC(=S)Nc2cccc(C)c2C)cc1	5%	?	i	3%	?	.
Cc1ccc(S(=O)(=O)Nc2c(C)cc([N+](=O)[O-])cc2C)cc1	.	18%	i	.	14µM*	.
CCC(c1nnnn1Cc1cccs1)N1CCN(c2nc3ccccc3s2)CC1 (stereo not drawn)	30%	?	i	9%	16µM*	?
c1coc(CN(Cc2ccco2)c2ncnc3c2oc2ccccc23)c1	14%	1%	i	.	20µM*	?
Cc1nc(CS(=O)(=O)c2ccccc2)cc(Sc2ccc(Cl)cc2)n1	24%	15%	i	3%	?	i
CCCCN(C)C(=O)CSc1c2c(nc3ccc(Cl)cc13)CCCC2	.	.	i	.	0%	i
Cn1cnc2c1c(=O)n(Cc1cccc(Br)c1)c(=O)n2C	12%	?	i	-1%	?	i
Cc1cc(C)c(O)c(-c2n[nH]c3c2C(c2cccc(O)c2)N(Cc2ccco2)C3=O)c1 (stereo not drawn)	5%	-1%	i	-8%	-9%	32µM*
O=C(NC1=C(Nc2ccc(Cl)cc2)C(=O)c2ccccc2C1=O)c1ccccc1	?	8%	i	3%	8%	.
CCCCN(CC)CCCNC(=O)c1cn(CC)c2ccc(S(=O)(=O)N3CCOCC3)cc2c1=O	.	.	i	.	3%	i
O=C(c1ccco1)N1CCN(c2nc3ccc(Cl)cc3s2)CC1	.	.	i	.	11µM*	i
O=C(c1cccs1)C1CCN(c2ncnc3sccc23)CC1	.	.	.	.	.	i
Cc1nc(CS(=O)(=O)c2ccc(Cl)cc2)cc(Sc2ccccc2Cl)n1	?	19%	i	-2%	35µM*	i
CCc1ccccc1NC(=O)Cn1nnc(C(=O)NCc2ccco2)c1N	.	.	i	.	6%	i
COc1ccc(CNC(=O)c2cnc3sc(N4CCC(C)CC4)nn3c2=O)c(OC)c1	.	.	i	.	-5%	i

Assay outcomes: PubChem BioAssay, National Center for Advancing Translational Sciences (NCATS)
